# Experiments:
# Experiment in all cases: DAPPL (digital affinity profiling via proximity ligation, sequencing); 10 mM Tris-HCl pH 7.5, 50 mM NaCl, 1 mM DTT, 4% glycerol, room temperature, 30 min; GST-TFs on glutathione beads, 16-mer random dsDNA library, 0.1% formaldehyde crosslink after washing; high values mean tight binding
# Settings in all cases: protein: recombinant; tags: N-terminal GST; dsDNA, one strand shown
# FLI1 = biological target: T1, FLI1 (Homo sapiens, UniProt Q01543 1-452)
# T1 sequence: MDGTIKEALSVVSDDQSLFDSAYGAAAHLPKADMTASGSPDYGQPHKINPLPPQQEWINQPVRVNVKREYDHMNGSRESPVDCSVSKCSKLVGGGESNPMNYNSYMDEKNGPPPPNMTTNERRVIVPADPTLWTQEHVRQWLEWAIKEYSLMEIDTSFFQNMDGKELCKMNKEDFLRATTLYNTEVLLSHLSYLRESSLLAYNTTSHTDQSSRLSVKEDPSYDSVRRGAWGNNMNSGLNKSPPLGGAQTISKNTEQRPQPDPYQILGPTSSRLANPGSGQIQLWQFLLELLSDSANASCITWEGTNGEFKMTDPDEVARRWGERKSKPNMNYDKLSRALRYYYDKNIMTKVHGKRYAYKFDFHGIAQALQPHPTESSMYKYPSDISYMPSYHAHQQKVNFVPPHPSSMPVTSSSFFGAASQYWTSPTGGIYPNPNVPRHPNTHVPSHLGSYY
# Outline: (§1)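 After expression in yeast as GST fusions, human transcription factors were bound to glutathione beads, DNA-barcoded and mixed with a tag-only sample. The pools were incubated with 200 nmole of a 16-mer random double-stranded DNA library in Tris/NaCl/DTT/glycerol buffer (30 min, room temperature), washed and crosslinked with 0.1% formaldehyde. Proximity ligation with BsaI/T4 ligase ran for 1 h at 37 °C, before PCR amplification and sequencing on an Illumina NextSeq500. Binding signal is a hexamer's read frequency for a factor divided by its frequency for the tag-only sample.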
# ELK1 = biological target: T2, ELK1 (Homo sapiens, UniProt P19419 1-428)
# T2 sequence: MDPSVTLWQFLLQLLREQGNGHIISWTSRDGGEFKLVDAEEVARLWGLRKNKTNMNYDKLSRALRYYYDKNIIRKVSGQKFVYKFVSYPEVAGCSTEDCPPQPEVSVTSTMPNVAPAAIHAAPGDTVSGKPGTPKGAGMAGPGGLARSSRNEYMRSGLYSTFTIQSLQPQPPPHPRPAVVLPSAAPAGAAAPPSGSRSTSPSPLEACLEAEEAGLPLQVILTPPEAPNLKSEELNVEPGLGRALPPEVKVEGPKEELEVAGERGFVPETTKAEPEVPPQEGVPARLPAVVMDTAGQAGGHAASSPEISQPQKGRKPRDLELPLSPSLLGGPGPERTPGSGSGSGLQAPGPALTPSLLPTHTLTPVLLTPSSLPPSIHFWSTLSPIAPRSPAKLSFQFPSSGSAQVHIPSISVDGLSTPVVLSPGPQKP
# Outline: as §1
# GABPA = biological target: T3, GABPA (Homo sapiens, UniProt Q06546 1-454)
# T3 sequence: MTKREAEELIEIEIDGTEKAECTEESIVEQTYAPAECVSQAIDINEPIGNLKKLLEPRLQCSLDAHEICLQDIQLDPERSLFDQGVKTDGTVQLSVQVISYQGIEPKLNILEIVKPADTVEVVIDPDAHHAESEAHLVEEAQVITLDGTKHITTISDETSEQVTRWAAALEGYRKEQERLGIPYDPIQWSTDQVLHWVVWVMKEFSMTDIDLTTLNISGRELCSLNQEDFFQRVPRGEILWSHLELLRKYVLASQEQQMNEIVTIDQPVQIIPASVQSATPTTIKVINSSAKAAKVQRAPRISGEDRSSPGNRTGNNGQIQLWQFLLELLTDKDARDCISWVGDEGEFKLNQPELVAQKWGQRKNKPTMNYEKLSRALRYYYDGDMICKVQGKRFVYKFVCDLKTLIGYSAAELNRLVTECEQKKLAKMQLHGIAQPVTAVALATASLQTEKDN
# Outline: as §1
# ERG = biological target: T4, ERG (Homo sapiens, UniProt P11308 1-479)
# T4 sequence: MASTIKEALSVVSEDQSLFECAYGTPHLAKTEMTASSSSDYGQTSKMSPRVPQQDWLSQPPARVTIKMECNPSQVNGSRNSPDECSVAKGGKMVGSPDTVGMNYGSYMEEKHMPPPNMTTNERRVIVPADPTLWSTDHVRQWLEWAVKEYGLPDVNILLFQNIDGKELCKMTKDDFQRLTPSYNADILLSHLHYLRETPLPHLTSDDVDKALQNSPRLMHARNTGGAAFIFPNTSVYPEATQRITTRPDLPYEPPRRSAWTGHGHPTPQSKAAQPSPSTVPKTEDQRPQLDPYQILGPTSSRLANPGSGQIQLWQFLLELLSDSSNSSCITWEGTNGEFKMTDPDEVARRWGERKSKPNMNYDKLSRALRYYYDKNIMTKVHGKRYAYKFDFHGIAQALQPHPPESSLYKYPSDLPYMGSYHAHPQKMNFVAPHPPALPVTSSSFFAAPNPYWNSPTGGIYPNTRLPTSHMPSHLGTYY
# Outline: as §1
# ELF1 = ELF1 (Homo sapiens, UniProt P32519 1-619)
# Chain of ELF1 (P32519 whole entry): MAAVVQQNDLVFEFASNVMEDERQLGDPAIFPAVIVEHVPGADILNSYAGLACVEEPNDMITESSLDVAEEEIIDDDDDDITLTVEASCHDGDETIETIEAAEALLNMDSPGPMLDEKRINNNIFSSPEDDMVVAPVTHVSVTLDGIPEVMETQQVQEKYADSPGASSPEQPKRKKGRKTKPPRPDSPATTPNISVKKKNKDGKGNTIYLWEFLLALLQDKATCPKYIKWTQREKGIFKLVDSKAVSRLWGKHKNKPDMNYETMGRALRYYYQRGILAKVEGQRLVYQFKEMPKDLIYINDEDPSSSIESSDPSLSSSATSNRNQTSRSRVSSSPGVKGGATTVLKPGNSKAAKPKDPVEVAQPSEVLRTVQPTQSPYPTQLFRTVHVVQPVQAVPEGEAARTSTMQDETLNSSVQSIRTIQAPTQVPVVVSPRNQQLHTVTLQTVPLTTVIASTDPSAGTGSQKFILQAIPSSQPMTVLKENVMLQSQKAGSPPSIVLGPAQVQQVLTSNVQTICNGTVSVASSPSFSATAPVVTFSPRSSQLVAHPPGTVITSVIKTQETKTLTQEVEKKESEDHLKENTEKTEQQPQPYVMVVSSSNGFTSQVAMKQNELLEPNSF
# Outline: as §1
# EHF = biological target: T5, EHF (Homo sapiens, UniProt Q9NZC4 1-300)
# T5 sequence: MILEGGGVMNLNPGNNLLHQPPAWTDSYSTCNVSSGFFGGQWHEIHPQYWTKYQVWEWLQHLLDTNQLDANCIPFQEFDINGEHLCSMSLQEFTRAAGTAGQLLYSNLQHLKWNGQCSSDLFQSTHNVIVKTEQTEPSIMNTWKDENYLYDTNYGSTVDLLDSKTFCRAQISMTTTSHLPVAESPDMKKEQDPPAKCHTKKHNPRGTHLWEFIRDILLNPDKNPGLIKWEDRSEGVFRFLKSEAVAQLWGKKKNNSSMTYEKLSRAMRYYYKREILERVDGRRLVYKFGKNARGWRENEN
# Outline: as §1
# SPI1 = SPI1 (Homo sapiens, UniProt P17947 1-270)
# Outline: as §1
# SPIB = SPIB (Homo sapiens, UniProt Q01892 1-262)
# Chain of SPIB (Q01892 whole entry): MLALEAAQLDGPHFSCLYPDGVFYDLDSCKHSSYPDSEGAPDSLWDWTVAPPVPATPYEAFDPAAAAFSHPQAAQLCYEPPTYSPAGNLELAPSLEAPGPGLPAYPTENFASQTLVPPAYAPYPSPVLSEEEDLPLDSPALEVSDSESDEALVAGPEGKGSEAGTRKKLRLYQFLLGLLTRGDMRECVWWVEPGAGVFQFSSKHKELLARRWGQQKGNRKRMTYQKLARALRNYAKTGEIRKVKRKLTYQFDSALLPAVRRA
# Outline: as §1
# ELK3 = biological target: T6, ELK3 (Homo sapiens, UniProt P41970 1-407)
# T6 sequence: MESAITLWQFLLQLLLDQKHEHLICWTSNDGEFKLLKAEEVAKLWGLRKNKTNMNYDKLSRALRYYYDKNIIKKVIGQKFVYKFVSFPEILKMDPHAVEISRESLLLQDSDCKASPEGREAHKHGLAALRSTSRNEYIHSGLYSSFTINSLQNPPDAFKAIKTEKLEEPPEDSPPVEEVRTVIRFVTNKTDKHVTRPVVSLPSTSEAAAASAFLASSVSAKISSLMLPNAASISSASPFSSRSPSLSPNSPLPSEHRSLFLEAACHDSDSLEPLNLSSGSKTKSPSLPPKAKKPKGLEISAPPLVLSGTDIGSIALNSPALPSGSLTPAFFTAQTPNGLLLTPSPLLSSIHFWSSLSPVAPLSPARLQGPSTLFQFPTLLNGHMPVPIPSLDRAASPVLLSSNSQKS
# Outline: as §1
# FEV = biological target: T7, FEV (Homo sapiens, UniProt Q99581 1-238)
# T7 sequence: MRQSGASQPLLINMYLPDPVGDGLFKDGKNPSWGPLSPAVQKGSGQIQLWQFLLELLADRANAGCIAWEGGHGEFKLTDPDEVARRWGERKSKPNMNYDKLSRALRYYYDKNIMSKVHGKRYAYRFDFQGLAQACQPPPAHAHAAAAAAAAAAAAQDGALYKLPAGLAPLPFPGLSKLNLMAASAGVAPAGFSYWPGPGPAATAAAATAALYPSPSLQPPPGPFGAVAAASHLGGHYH
# Outline: as §1
# ETV5 = ETV5 (Homo sapiens, UniProt P41161 1-510)
# Chain of ETV5 (P41161 whole entry): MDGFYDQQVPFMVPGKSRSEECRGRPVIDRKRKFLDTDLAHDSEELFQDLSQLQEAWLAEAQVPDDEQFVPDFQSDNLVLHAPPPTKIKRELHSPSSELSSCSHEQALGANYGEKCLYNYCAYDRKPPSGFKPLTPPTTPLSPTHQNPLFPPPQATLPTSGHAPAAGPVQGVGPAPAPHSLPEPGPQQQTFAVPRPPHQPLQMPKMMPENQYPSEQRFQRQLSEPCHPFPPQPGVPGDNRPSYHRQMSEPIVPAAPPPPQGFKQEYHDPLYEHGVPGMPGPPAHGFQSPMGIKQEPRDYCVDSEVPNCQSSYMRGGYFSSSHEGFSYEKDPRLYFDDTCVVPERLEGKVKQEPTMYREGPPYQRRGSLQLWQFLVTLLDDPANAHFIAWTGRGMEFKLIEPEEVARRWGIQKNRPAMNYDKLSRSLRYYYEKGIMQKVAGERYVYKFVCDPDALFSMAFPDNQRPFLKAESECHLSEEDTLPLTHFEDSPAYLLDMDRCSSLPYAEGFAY
# Outline: as §1
# SPIC = biological target: T8, SPIC (Homo sapiens, UniProt Q8N5J4 1-248)
# T8 sequence: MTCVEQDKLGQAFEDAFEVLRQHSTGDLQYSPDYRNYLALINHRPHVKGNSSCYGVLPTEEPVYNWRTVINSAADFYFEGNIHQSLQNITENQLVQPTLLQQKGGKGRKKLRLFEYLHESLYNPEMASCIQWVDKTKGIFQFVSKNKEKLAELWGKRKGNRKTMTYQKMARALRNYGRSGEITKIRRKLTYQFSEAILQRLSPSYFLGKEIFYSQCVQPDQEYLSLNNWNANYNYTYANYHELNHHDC
# Outline: as §1
# ELF4 = ELF4 (Homo sapiens, UniProt Q99607 1-663)
# Chain of ELF4 (Q99607 whole entry): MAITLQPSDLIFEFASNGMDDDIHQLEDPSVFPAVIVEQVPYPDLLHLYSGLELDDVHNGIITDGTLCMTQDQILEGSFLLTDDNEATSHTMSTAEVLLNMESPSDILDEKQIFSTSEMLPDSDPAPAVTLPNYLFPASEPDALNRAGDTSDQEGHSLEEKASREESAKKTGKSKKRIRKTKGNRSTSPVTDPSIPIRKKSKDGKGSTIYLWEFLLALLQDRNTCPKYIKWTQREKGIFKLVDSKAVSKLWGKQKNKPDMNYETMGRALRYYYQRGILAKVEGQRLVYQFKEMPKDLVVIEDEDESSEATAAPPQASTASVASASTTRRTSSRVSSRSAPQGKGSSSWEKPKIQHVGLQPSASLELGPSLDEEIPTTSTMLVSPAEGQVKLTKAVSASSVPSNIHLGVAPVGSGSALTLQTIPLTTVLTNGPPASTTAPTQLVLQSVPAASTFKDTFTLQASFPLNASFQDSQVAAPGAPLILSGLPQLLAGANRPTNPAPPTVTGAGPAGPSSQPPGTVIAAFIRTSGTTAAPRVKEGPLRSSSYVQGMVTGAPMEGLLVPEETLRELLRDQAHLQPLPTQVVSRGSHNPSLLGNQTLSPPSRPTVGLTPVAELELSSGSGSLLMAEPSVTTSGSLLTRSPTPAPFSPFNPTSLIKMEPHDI
# Outline: as §1
# ELK4 = biological target: T9, ELK4 (Homo sapiens, UniProt P28324-2 1-405)
# T9 sequence: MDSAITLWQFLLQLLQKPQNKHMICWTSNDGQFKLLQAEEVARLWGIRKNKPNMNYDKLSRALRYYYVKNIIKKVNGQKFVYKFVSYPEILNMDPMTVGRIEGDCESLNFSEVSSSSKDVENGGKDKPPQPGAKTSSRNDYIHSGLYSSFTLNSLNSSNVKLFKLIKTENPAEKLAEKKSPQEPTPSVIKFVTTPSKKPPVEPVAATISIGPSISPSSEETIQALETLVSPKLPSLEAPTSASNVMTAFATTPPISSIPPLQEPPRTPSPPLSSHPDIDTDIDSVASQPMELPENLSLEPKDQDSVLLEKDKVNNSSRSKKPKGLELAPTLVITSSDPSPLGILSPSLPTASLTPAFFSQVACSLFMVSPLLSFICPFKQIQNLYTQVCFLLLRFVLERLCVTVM
# Outline: as §1
# ETV2 = biological target: T10, ETV2 (Homo sapiens, UniProt O00321 1-342)
# T10 sequence: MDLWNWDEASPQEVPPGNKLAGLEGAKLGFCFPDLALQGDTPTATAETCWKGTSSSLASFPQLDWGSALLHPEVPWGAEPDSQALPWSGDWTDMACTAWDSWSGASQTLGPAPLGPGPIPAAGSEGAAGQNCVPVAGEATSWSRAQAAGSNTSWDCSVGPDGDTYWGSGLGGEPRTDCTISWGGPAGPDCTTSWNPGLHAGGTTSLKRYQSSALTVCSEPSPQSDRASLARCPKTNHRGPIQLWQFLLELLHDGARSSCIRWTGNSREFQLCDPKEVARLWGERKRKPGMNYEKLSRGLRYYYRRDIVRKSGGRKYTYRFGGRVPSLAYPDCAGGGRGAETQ
# Outline: as §1
# ELF3 = biological target: T11, ELF3 (Homo sapiens, UniProt P78545 1-371)
# T11 sequence: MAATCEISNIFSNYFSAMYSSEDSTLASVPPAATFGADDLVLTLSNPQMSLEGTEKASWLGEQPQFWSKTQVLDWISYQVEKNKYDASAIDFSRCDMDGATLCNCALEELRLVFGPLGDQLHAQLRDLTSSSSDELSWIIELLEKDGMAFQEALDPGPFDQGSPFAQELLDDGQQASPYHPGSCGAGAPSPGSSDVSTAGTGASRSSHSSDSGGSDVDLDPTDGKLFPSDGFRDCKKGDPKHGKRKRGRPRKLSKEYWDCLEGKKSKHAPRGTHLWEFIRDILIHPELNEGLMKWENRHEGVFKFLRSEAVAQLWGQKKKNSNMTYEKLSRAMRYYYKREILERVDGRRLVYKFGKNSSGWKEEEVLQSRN
# Outline: as §1
# ETV1 = ETV1 (Homo sapiens, UniProt P50549 1-477)
# Chain of ETV1 (P50549 whole entry): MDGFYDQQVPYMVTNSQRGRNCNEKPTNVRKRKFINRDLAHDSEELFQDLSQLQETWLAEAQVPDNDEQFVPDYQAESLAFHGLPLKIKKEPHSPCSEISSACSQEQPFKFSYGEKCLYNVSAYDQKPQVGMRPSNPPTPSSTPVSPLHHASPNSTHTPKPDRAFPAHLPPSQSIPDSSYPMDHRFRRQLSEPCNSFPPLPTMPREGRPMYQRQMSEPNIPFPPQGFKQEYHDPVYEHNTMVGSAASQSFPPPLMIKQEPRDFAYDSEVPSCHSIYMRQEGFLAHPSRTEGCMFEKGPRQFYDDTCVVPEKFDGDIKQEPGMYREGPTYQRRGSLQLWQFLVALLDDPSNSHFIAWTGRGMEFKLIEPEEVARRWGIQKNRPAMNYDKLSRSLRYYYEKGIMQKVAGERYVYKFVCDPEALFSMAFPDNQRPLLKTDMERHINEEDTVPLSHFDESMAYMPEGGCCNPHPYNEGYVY
# Outline: as §1
Sequence,binding signal (FLI1),binding signal (ELK1),binding signal (GABPA),binding signal (ERG),binding signal (ELF1),binding signal (EHF),binding signal (SPI1),binding signal (SPIB),binding signal (ELK3),binding signal (FEV),binding signal (ETV5),binding signal (SPIC),binding signal (ELF4),binding signal (ELK4),binding signal (ETV2),binding signal (ELF3),binding signal (ETV1)
GAAGCG,"1.37 fold enrichment (6-mer frequency, TF over GST control)","1.24 fold enrichment (6-mer frequency, TF over GST control)","1.27 fold enrichment (6-mer frequency, TF over GST control)","1.42 fold enrichment (6-mer frequency, TF over GST control)","1.29 fold enrichment (6-mer frequency, TF over GST control)","1.53 fold enrichment (6-mer frequency, TF over GST control)","1.43 fold enrichment (6-mer frequency, TF over GST control)","1.28 fold enrichment (6-mer frequency, TF over GST control)","1.49 fold enrichment (6-mer frequency, TF over GST control)","1.37 fold enrichment (6-mer frequency, TF over GST control)","1.33 fold enrichment (6-mer frequency, TF over GST control)","1.27 fold enrichment (6-mer frequency, TF over GST control)","1.2 fold enrichment (6-mer frequency, TF over GST control)","1.2 fold enrichment (6-mer frequency, TF over GST control)","1.19 fold enrichment (6-mer frequency, TF over GST control)","1.22 fold enrichment (6-mer frequency, TF over GST control)","1.38 fold enrichment (6-mer frequency, TF over GST control)"
CGCACT,"1.12 fold enrichment (6-mer frequency, TF over GST control)","1.33 fold enrichment (6-mer frequency, TF over GST control)","1.28 fold enrichment (6-mer frequency, TF over GST control)","1.21 fold enrichment (6-mer frequency, TF over GST control)","1.22 fold enrichment (6-mer frequency, TF over GST control)","1.29 fold enrichment (6-mer frequency, TF over GST control)","1.41 fold enrichment (6-mer frequency, TF over GST control)","1.27 fold enrichment (6-mer frequency, TF over GST control)","1.24 fold enrichment (6-mer frequency, TF over GST control)","1.32 fold enrichment (6-mer frequency, TF over GST control)","1.28 fold enrichment (6-mer frequency, TF over GST control)","1.04 fold enrichment (6-mer frequency, TF over GST control)","1.29 fold enrichment (6-mer frequency, TF over GST control)","1.1 fold enrichment (6-mer frequency, TF over GST control)","1.29 fold enrichment (6-mer frequency, TF over GST control)","1.26 fold enrichment (6-mer frequency, TF over GST control)","1.23 fold enrichment (6-mer frequency, TF over GST control)"

# — article PMC7862700, “An all-to-all approach to the identification of sequence-specific readers for epigenetic DNA modifications on cytosine”
